The source of these data is PubChem BioAssay AID588342 (National Center for Advancing Translational Sciences (NCATS), 2011).

Each structure is given as a SMILES string. In all, about 360,000 compounds went through this assay and about 25,000 (6.9%) were called active. Not shown: some 9% with an inconclusive outcome. Calls follow the shape of the dose curve; as a rule, active = well fitted inhibition curve with a large enough effect; inconclusive = small, poorly fitted or top-dose-only effect; inactive = flat fitted curve, though single readings scatter. The list comes from a sample in which actives are over-represented; it also holds similar structures and randomly drawn compounds. A call without a number means that no potency is given here.
Potency is read from the fitted curve at half-maximal effect.

Chain of Luciferin 4-monooxygenase (Photinus pyralis) (P08659 whole entry, looked up): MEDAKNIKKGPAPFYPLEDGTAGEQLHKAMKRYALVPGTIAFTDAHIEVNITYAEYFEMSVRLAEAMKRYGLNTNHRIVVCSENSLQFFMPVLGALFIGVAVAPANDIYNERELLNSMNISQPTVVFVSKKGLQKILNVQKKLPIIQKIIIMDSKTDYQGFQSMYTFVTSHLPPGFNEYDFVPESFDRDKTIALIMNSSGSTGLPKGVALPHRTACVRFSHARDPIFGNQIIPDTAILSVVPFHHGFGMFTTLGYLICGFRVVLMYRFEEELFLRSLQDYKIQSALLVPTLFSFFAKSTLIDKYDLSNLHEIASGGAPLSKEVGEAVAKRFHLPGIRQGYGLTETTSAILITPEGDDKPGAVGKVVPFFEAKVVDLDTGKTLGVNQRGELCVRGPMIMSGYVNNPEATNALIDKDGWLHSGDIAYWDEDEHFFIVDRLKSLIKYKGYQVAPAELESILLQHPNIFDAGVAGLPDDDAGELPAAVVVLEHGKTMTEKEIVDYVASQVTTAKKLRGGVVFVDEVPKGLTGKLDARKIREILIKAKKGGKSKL

The target in this assay is Luciferin 4-monooxygenase (Photinus pyralis) (UniProt P08659). Kind of assay: qHTS profiling assay for firefly luciferase inhibitor/activator using purifed enzyme and Km concentrations of substrates (counterscreen for miR-21 project). Also: nearly all actives have a fitted effect of over 55% in size. As to conditions: purified FLuc, luminescence inhibition; series mostly up to 57.5 µM. The essentials:
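Purified P. pyralis luciferase (10nM final) with 10uM D-luciferin and 10uM ATP (Km levels) in 50mM Tris acetate pH 7.5, 10mM Mg acetate, 0.01% Tween-20, 0.05% BSA; qHTS 6-point titration, ~60 µM downward; luminescence read.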
Background: In qHTS, concentration-response curves come from the screen itself.
As for `NC(=O)Cc1ccc2c(c1)[nH]c1ccccc12`, the Potency result was “inactive”. The result for `COCCN(CCOC)c1nc(N)c2c(N)nc3c(c2c1C#N)CC(=O)N3Cc1ccc(Cl)cc1` reads “inactive”; that for `O=C(Nc1ccccc1F)C(c1ccccc1)N1Cc2ccccc2C1=O` (stereo not given), “inactive”; that for `COc1ccc(CNC(=O)c2cc3c(-c4ccccc4F)nn(C)c3s2)c(OC)c1`, “inactive”.

For `Fc1ccc2[nH]c3c(N4CCN(Cc5ccc6c(c5)OCO6)CC4)ncnc3c2c1`, the Potency entry was “inactive”. The same measure for `COc1ccc(NC(=O)C2COc3ccccc3O2)cc1` (stereo not given): 16.9 µM (active); for `CCCN(C(=O)c1nc2nccc(C)n2n1)c1c(N)n(Cc2ccccc2)c(=O)[nH]c1=O`: “inactive”; for `CCCCn1c(N)c(N(CCOC)C(=O)c2cccc(S(=O)(=O)N(C)c3ccccc3)c2)c(=O)[nH]c1=O`: “inactive”. For the compound `CCCOc1cccc(C(=O)NCCCNC(=O)c2cccnc2)c1`, the Potency result was “inactive”. The same measure for `CC(=O)c1ccc(NC(=O)Cn2c(=O)oc3ccccc32)cc1`: “inactive”; for `COc1cccc(NC(=O)c2ccc3nc(CCc4ccccc4)oc3c2)c1`: 23.9 µM (active); for `Cc1ccc(N/C=C/C(=O)c2ccccc2)cc1C`: 0.151 µM (active). The same measure for `CSc1ncc(C(=O)Nc2ccc(C)cc2C)c(C)n1`: “inactive”; for `CCN(CC)S(=O)(=O)c1ccc(C)c(NC(=O)COc2ccc(Br)cc2Cl)c1`: “inactive”; for `CCCCC(=O)Nc1cc(C)c2c(=O)oc3ccccc3c2n1`: “inactive”. The result for `O=C(NCc1ccccc1)C(c1ccccc1)N(C(=O)c1csnn1)c1ccc(F)cc1` (stereo not given) reads “inactive”; that for `CC(C)=C1SC(N2CCN(c3cccc(C)c3)CC2)=NC1=O`, “inactive”.

As to `Cn1c(=O)c2c(SCC(=O)NCC3CCCO3)nc(-c3ccccc3F)nc2n(C)c1=O` (stereo not given), the Potency entry was “inactive”.

`O=C(NCc1ccncc1)NC12CC3CC(CC(C3)C1)C2`: the Potency result was “inactive”.

On to `Cc1sc(NC(=O)c2ccc3ncsc3c2)c(C(N)=O)c1C`, for which the Potency was 1.07 µM (active).

For the compound `COc1ccccc1/C=C/c1nc(C#N)c(NC(C)c2ccccc2)o1` (stereo not given), the Potency entry was “inactive”.

Consider `CC(OC(=O)CNC(=O)c1cccc(F)c1)C(=O)NC1CCCCC1C` (stereo not given), for which the Potency entry was “inactive”. The result for `CN1CCN(C(=O)/C(=C\c2ccc3c(c2)OCO3)NC(=O)c2cccs2)CC1` reads “inactive”; that for `O=C(CSc1nnc(-c2ccncc2)o1)NCc1ccc(Cl)cc1`, “inactive”; that for `Cc1ccc(-c2nc3cccc(C)n3c2Nc2ccc3c(c2)OCCO3)cc1`, “inactive”.

On to `CCc1cccc(NC(=O)CN(C)S(=O)(=O)c2ccc3[nH]c4c(c3c2)CCCC4)c1`, for which the Potency entry was “inactive”. The same measure for `Cc1ccc2oc(=O)c3cnn(CC(=O)NCc4ccccc4Cl)c3c2c1`: “inactive”; for `O=c1c2cc(Br)ccc2nc(-c2cccc(Cl)c2)n1O`: “inactive”. The same measure for `O=C(Nc1ccc(S(=O)(=O)N2CCCCC2)cc1)C1CCN(C(=O)c2ccc(F)cc2)CC1`: “inactive”; for `COc1cccc(-c2nn(-c3ccccc3)cc2/C=C(\C#N)C(=O)NCCCn2ccnc2)c1`: “inactive”.

Turning to `COc1ccc(N2CCN(C(=O)c3ccc4c(Cl)c5c(nc4c3)CCCC5)CC2)cc1`, the Potency entry is “inactive”. Take `Cc1cc(NC(=O)COn2nnc3ccccc32)no1`: the Potency entry is “inactive”. For the compound `CC(C)n1ncc2c(C(=O)NCc3ccccc3CN(C)C)cc(C3CC3)nc21`, the Potency entry is “inactive”. The same measure for `COc1ccc(CCNC(=O)c2ccccc2OCc2ccccc2)cc1`: “inactive”; for `Cc1ccc(-n2c(C)cc(/C=C(\C#N)C(=O)NCC3CCCO3)c2C)cc1` (stereo not given): 0.675 µM (active); for `COc1ccc(-c2nc3c4ccccc4n(CC(=O)Nc4ccc(C(C)=O)cc4)c(=O)n3n2)cc1`: “inactive”.

On to `Cc1ccc(-c2cc(-c3coc4ccccc4c3=O)c3c(n2)-c2cc(Cl)ccc2OC3)cc1`, for which the Potency entry is “inactive”. As for `COc1cccc(CNC(=O)c2cc(=O)[nH]c3ccc(S(=O)(=O)N4CCCCC4)cc23)c1`, the Potency entry was “inactive”. For `COc1ccc(CCNC(=O)c2c(C)nn(-c3ccccc3)c2Cl)cc1`, the Potency entry was “inactive”. The same measure for `CC(C)(C)NC(=O)NC(=O)COC(=O)CCC1CCCCC1`: “inactive”.

As for `CCc1nn(CC(=O)Nc2cc(C)cc(C)c2)c(=O)c2cc3sccc3n12`, the Potency entry was “inactive”. The result for `Cc1ccc(NC(=O)NC(=O)c2ccccc2)cc1F` reads “inactive”; that for `CCN(C(=O)CSc1ncnc2sccc12)c1c(N)n(Cc2ccccc2)c(=O)[nH]c1=O`, “inactive”; that for `Cc1ccn2cc(-c3nonc3C)cc2c1`, 26.9 µM (active).

Turning to `Cc1c(CNC2CCCCC2)c(C(=O)O)c(C)n1Cc1cccc(Cl)c1`, the Potency result was “inactive”. The result for `Cc1cc(C(=O)Nc2nnc(C3CC3)s2)c(C)s1` reads 13.5 µM (active). The same measure for `C#CCOc1ccc(/C=C2/C(=O)NN(c3ccccc3)C2=O)cc1OC`: 0.849 µM (active); for `CCN(c1ccc(Cl)cc1)S(=O)(=O)c1nnc(NC(=O)c2ccco2)s1`: “inactive”. Consider `CNC(=S)NNC(=O)c1ccc(N(C)C)cc1`, for which the Potency entry is “inactive”. The same measure for `COc1ccc(C(=O)NCCSc2ccccc2C)cc1`: 3.79 µM (active). The same measure for `Cc1ccc(Nc2nc3ccccc3nc2-n2nc(C)cc2C)c(Cl)c1`: “inactive”; for `O=C(Nc1cccc(Cl)c1)c1csnn1`: “inactive”. The same measure for `CCOC(=O)/C=c1\s/c(=C\c2ccc(C#N)cc2)c(=O)n1CC(=O)Nc1cccc(C)c1C`: “inactive”. In the case of `O=C(CN1CCCCCC1)NCCN1C(=O)S/C(=C\c2ccccc2Cl)C1=O`, the Potency result is “inactive”. The result for `CN(C)S(=O)(=O)c1ccc(NC(=O)COC(=O)c2n[nH]c3ccccc23)cc1` reads “inactive”; that for `CCN(CC)S(=O)(=O)c1ccc(N2CCOCC2)c(NC(=O)c2ccc(=O)n(C)n2)c1`, “inactive”; that for `CCc1ccccc1NC(=O)N1CCN(C(=O)c2nsc3ccccc23)CC1`, “inactive”.

On to `Cc1nc2ccc(S(=O)(=O)N(CC(=O)Nc3ccc(F)cc3)Cc3ccccc3)cc2s1`, for which the Potency entry was “inactive”. On to `COc1cc(OC)c(NC(=O)Cc2ccc(-n3c(C)nc4cccnc43)cc2)cc1Cl`, for which the Potency entry was “inactive”. The same measure for `COc1ccc(/C(C)=N\NC(=O)c2ccc(-c3ccccc3)cc2)c(F)c1`: “inactive”. The result for `CCCC(=O)N1c2ccc(-c3csc(N)n3)cc2CC1C` (stereo not given) reads 7.57 µM (active).

Regarding `Cc1ccsc1/C=N/n1c(=S)[nH]nc(C)c1=O`, the Potency entry was “inactive”. The same measure for `NNC(=O)c1ccc(Cl)cc1Cl`: “inactive”; for `COc1cc2c(cc1OC)/C(=C/C(=O)c1ccc(NC(C)=O)cc1)NCC2`: 16.9 µM (active). The result for `CCOC(=O)c1ccc(NC(=S)Nc2cc(C)cc(C)n2)cc1` reads “inactive”.
